Compound activity from PubChem.
BAZ2B inh = BAZ2B (human) inhibition. AlphaScreen BAZ2B-H3K14Ac peptide displacement. Potency, µM (series often up to 114 µM), actives largely listed as inhibitors. hit rate 4.4% among 360,000; also: nearly all actives have a fitted effect of over 60% in size
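AlphaScreen displacement: compounds (up to 110uM) incubated 30 min at room temperature with a preformed 50 nM BAZ2B/50 nM biotinylated H3K14Ac peptide complex in PBS pH 7.4 with Tween-20. Donor and acceptor beads at 10 ug/mL final added, 20 min light-protected before reading.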
G9a block = inhibitors of human histone lysine methyltransferase G9a | Q96KQ7 | G9a H3K9 monomethylation, AlphaScreen, 2 h | Potency, µM (highest dose often 102 µM), most hits filed as inhibitors | hit rate 8.8% among 350,000; also: nearly all actives have a fitted effect of over 75% in size
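G9a (20 nM) preincubated 15 min RT with compounds, then 500 nM biotinylated H3K9 peptide and 20 uM SAM added; 2 h RT reaction. Monomethyl-H3K9 product detected by AlphaScreen with anti-H3K9me1 antibody, streptavidin donor and anti-rabbit IgG acceptor beads.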
JMJD2A Tudor = inhibitors of human JMJD2A Tudor domain | AlphaScreen JMJD2A-Tudor / H3K4me3 peptide binding | hit rate 4.4% among 390,000 | O75164 | AID 504339 | Potency, µM (highest dose often 114 µM), hits mostly inhibitors; also: nearly all actives have a fitted effect of over 50% in size
HP1b binding inh = HP1-beta chromodomain-methylated histone interaction inhibition. P83916. AlphaScreen HP1-beta / biotin-H3K9me3 peptide binding. Potency, µM (series often up to 114 µM), most hits filed as inhibitors. hit rate 0.56% among 390,000; also: nearly all actives have a fitted effect of over 70% in size
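Compound inhibition of the preformed complex between 50 nM HP1-beta and 50 nM biotinylated H3K9me3 peptide was read by AlphaScreen. Buffer was PBS pH 7.4 with 0.01% Tween-20. Incubations ran 30 min at room temperature, with 10 ug/mL donor/acceptor beads.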
12-LOX inh = inhibitors of human 12S-lipoxygenase ALOX12. P18054. purified 12hLO, xylenol orange hydroperoxide absorbance. Potency, µM (doses to about 108 µM), usual class: inhibitors. hit rate 1.1% among 580,000
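Hydroperoxide product was detected by ferrous iron/xylenol orange as the 573 to 405 nm absorbance ratio. Arachidonic acid at 40 uM (final) was turned over for 30 min at room temperature by 150 nM human 12hLO, pH 7.0 Hepes buffer, after 15 min compound preincubation.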
Sfp PPTase inh = Sfp phosphopantetheinyl transferase inhibition; Potency, µM, actives largely listed as inhibitors; hit rate 3.5% among 310,000; Biochemical Sfp PPTase activity, qHTS; Q9F4F7; AID 1490;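 also: the enzyme is Sfp with the accession as filed and its product quenches rhodamine fluorescence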
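After 15 min at room temperature with compound, 15 nM Sfp received 5 uM rhodamine-CoA plus 12.5 uM BHQ-2-ybbR (50 mM Hepes pH 7.6, 10 mM MgCl2). Rate came from the fluorescence difference over 30 min, ex 525/em 598 nm.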
Numbers stand for hits; – = inactive; ? = inconclusive; · = no result given; [ ] = remark or other dose. Rows were chosen to be rich in hits. Some 8.7% of all compounds tested hit in one or more screens of this group. Calls follow the shape of the dose curve; as a rule, active = well fitted curve in the direction sought with a large enough effect; inconclusive = small, poorly fitted or top-dose-only effect, or another doubt; inactive = no such curve, though single readings can be large; an effect the other way counts as inactive or inconclusive.

SMILES	BAZ2B inh	G9a block	JMJD2A Tudor	HP1b binding inh	12-LOX inh	Sfp PPTase inh
COc1ccc(OC(=O)C23CC4CC(CC(Cl)(C4)C2)C3)cc1	·	·	·	·	–	·
O=C(c1ccc(F)cc1Cl)N1CCN(c2cc(-c3ccc(F)cc3)[nH]n2)CC1	·	·	·	·	–	·
COc1cc(CNC2CCCC2)cc(OC)c1OC	–	–[12.7 µM]	–	–	–	–
CCOc1cc(/C=C/c2cc(C(=O)O)c3ccccc3n2)ccc1OC	–	71µM	–	–	?	–
COc1cc2c(cc1CNc1ncncn1)CCC2	·	·	·	·	–	·
CCOC(=O)c1sc2nc(C(C)N3CCOCC3)[nH]c(=O)c2c1C (stereo unspecified)	·	·	·	·	–	·
O=C(O)CCC(=O)NC1CC2(CCN(Cc3ccncc3)CC2)c2ccccc21 (stereo unspecified)	·	·	·	·	–[6.33 µM]	·
CCCOc1ccc(/C(O)=C2\C(=O)C(=O)N(c3ccccn3)C2c2ccccc2F)cc1C (stereo unspecified)	–	79µM	?	–	–	–
Cc1ccc2nc(SCC(=O)Nc3ccc(F)cc3F)[nH]c2c1	–	?	–	–	–	–
O=C(CSc1nnnn1-c1ccc(F)cc1)NC1CCCCC1	–	–[12.7 µM]	79.4µM	?	–	–
CS(=O)(=O)Nc1ccccc1C(=O)N1CCN(C(c2ccccc2)c2ccccc2)CC1	·	·	·	·	–	·
Nc1ccc(N2CCCCC2)c(Cl)c1	–	44.7µM	–	–	–	–
Cc1nc(-c2ccc3c(c2)OCCO3)cs1	–	31.6µM	–	–	–	?
Cc1cccc(-n2c(-c3ccoc3C)n[nH]c2=S)c1	–	6.31µM	8.91µM	–	?	?
CCCCCCCCCCCCCCC[C@H](O)[C@H](N)CO	·	–	·	·	–	71µM
Cc1nn(-c2cccc(Cl)c2)c2c1C(c1cccnc1)C(C#N)=C(N)O2 (stereo unspecified)	50.1µM	44.7µM	?	–	–	–
C/C=C\C=C\C(=O)N1CC2(CC(c3cccc(NC(=O)COc4ccc(Cl)cc4)c3)=NO2)C[C@H]1C(N)=O (stereo partly specified)	–	?	?	–	?	28µM
CS(=O)(=O)Nc1ccccc1Oc1ccccc1	–	–	–	–	–	–
C/C(=N\NC(=S)NC(C)C)c1ccccc1	–	–[12.7 µM]	–[11.4 µM]	–	?	–
COc1cc(CCC(=O)Nc2c(C(=O)N3CCN(c4ccccc4OC)CC3)oc3ccccc23)on1	?	·	?	–	–	–
CCOc1cc(C2C3=C(CC(C)(C)CC3=O)OC3=C2C(=O)CC(C)(C)C3)ccc1OC(=O)CC	·	·	·	·	–	·
O=C(CN1C(=O)COc2ccccc21)c1ccc(Cl)cc1	–	–	–	–	–	–
CCOC(=O)N1CCN(CC(O)COCc2ccccc2)CC1 (stereo unspecified)	–	–	–	–	–	–
Cc1ccc(N2CC(c3noc(-c4cccc(N(C)C)c4)n3)CC2=O)cc1 (stereo unspecified)	·	·	·	·	–	·
O=S(=O)(NCc1ccc(N2CCOCC2)nc1)c1cc(C(F)(F)F)cc(C(F)(F)F)c1	·	·	·	·	7.08µM	·
SMILES	BAZ2B inh	G9a block	JMJD2A Tudor	HP1b binding inh	12-LOX inh	Sfp PPTase inh
Fc1ccccc1-n1c(-c2ccc3ccccc3n2)n[nH]c1=S	?	–	–	–	?	–
COc1cc2c(cc1OC)C(c1ccc(SC)cc1)CC(=O)N2 (stereo unspecified)	?	·	?	–	–	89.1µM
CC(C)c1ccc(CN2CCN(C(=O)CCl)CC2)cc1	–	?	–	–	–	–
O=C(O)c1ccc(/C=N/NC(=S)NCCN2CCOCC2)cc1	–	–	31.6µM	–	–	50.1µM
O=C(c1ccc(F)cc1)N1CCN(Cc2ccccc2)CC1	–	–	–	–	–	–
Cc1nc2c(c(-c3ccc(O)cc3)n1)CN(Cc1ccc(N(C)C)cc1)CCC2	·	·	·	·	–	·
O=C(CSc1nc(-c2cccs2)nc2cc(=O)[nH]n12)Nc1ccccc1	56.2µM	–	–	–	–	·
CCC(C)Oc1ccccc1C1CC(=O)NC2=C1C(=O)CC(C)(C)C2 (stereo unspecified)	·	·	·	·	–	·
O=C(Cn1c(-c2ccccc2)noc1=O)Nc1ccc(S(=O)(=O)N2CCOCC2)cc1	–	–	–	–	–	–
CCCn1c(C(C)NS(=O)(=O)c2ccccc2)n[nH]c1=S (stereo unspecified)	–	20µM	?	–	–	–
Cn1ccc2c(C(=O)N3CCCC(c4ccc(C(=O)O)cc4)C3)cccc21 (stereo unspecified)	·	·	·	·	–	·
C=CCn1c(C(C)NC(=O)c2ccccc2)n[nH]c1=S (stereo unspecified)	–	·	10µM	–	–	–
COc1cc(NC(=S)N2CCN(CCO)CC2)c(OC)cc1Cl	–	–	–	–	–	–
COc1cccc(-c2cncnc2NCc2ccc(OC)cc2OC)c1	·	·	·	·	13µM	–
CC/C(=C/c1sc2ccc(C)cc2[n+]1CCCS(=O)(=O)[O-])SC	?	45µM	–	–	–	50µM
CCS(=O)(=O)c1nn2c(N)c(/C=C3/C=CC(=O)C(OC)=C3)c(=O)nc2s1	–	?	–	–	–	–
O=C(CSc1ccc(-c2ccco2)nn1)NCCc1ccccc1	–	35.5µM	–	–	–	31.6µM
CN(Cc1nccn1C)Cc1cnc(S(=O)(=O)CC2CC2)n1CC1CCCCC1	·	·	·	·	–	·
O=C1NC(=S)S/C1=C\c1cc2ccccc2nc1N1CCCCC1	–	–	45µM	–	–	–
CC[C@@]1(C(=O)O)C[C@H](C(=O)NC(CO)CO)[C@H](c2ccc(F)cc2)N1C	·	·	·	·	–	·
CCCc1ccc(C(C)NC(=S)NC2CCCCC2)cc1 (stereo unspecified)	–	–	–	–	35.5µM	–
COc1ccc(Cl)cc1NC(=O)Cn1nnc(C(=O)NCCc2ccc(OC)c(OC)c2)c1N	–	–	–	–	–	–
